Assay outcomes as filed in PubChem.
USP30 block – blocks human USP30 ubiquitin-rhodamine cleavage. Q70CQ3. purified USP30, Ub-rhodamine cleavage fluorescence. inhibition, % at 25 µM. hit rate 5.3% among 47,000. AID 1645860
USP28 block – blocks human USP28 ubiquitin-rhodamine cleavage; hit rate 3% among 47,000; purified USP28, Ub-rhodamine cleavage fluorescence, 30 min; inhibition, % at 25 µM; Q96RU2
USP17 block – inhibitors of human USP17 deubiquitinase; purified USP17, Ub-rhodamine cleavage fluorescence, 3 h; inhibition, % at 50 µM; hit rate 6.5% among 47,000; AID 1645855
USP10 block – inhibitors of human USP10 deubiquitinase | Q14694 | purified USP10, Ub-rhodamine fluorescence, 60 min | inhibition, % at 20 µM | hit rate 1.1% among 47,000 | AID 1645856
OTUD3 inh – human OTUD3 deubiquitinase inhibition. Q5T2D3. purified OTUD3, Ub-rhodamine fluorescence, 2 h. inhibition, % at 25 µM. hit rate 0.7% among 47,000. AID 1645858
Target sequence (Q5T2D3 whole entry, looked up): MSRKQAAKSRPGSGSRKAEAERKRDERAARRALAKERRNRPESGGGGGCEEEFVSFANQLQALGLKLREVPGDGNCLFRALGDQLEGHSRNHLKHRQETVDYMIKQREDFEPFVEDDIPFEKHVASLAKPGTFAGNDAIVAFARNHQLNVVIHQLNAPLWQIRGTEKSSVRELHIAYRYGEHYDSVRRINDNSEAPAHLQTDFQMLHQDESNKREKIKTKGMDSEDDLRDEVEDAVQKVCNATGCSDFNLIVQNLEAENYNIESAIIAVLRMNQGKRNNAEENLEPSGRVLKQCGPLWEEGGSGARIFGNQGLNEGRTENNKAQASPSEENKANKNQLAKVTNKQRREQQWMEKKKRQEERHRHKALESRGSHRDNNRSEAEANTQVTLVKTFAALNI
USP8 inh – inhibitors of human USP8 deubiquitinase; purified USP8, Ub-rhodamine cleavage fluorescence, 30 min; inhibition, % at 20 µM; hit rate 4.2% among 47,000; AID 1645853
Starred values were filed as active, the others as inactive; . = no result shown. Rows were chosen to be rich in hits. Some 13% of all compounds tested hit in one or more screens of this group. Rule as the data show it: active = inhibition above about 30%; inactive = the rest.

SMILES	USP30 block	USP28 block	USP17 block	USP10 block	OTUD3 inh	USP8 inh
C[C@]12CN(Cc3cccc4cccnc34)C[C@H]1NC(=O)c1ccccc1C2=O	-5	0	18	0	-2	44*
Cc1ncsc1C(=O)N1CC[C@@H]2[C@H]1CCCC(=O)N2Cc1ccccc1C(F)(F)F	1	8	6	0	6	14
O=C(NCc1ccc2c(c1)OCO2)c1cc2c(s1)CCC2	30	44*	48*	47*	22	79*
Cc1nc(SCC(=O)Nc2cccc3ccccc23)c2oc3ccccc3c2n1	42*	25	31*	1	9	27
CC1CCC2(C(=O)O)CCC3(C)C(=CCC4C5(C)CCC(O)C(C)(C)C5CCC43C)C2C1C (mixture of isomers)	40*	16	23	1	15	2
CC(C)C(=O)N1CCCC(c2ccnc3ncnn23)C1 (centres undefined)	0	-5	0	0	0	-4
COCCCN1CCS(=O)(=O)c2c(Cl)c(F)nc(Oc3ccc(C#N)cc3)c21	-16	20	80*	10	-1	91*
Cc1sc2nc(SCC(=O)Nc3ccccc3O)n(Cc3ccco3)c(=O)c2c1C	15	12	13	21	11	54*
COc1cccc(-c2cc(C(=O)Nc3cccc(C)c3)[nH]n2)c1	-19	-15	3	2	-10	-5
CCN(CC)c1ccc2ccc(C(=O)N3CCN(c4ccncc4)CC3)cn12	36*	19	-10	-5	12	-184
CC(=O)N1CCN(S(=O)(=O)Cc2ccccc2)CC2(CNC(=O)C2)C1 (centres undefined)	12	7	-8	-2	7	-84
CCc1ccc(-c2nc(SC(C)C(=O)NC3CCCc4ccccc43)n[nH]2)cc1 (centres undefined)	40*	12	48*	17	10	11
O=C(NCCN1CCCCC1)c1[nH]nc2c1COc1ccccc1-2	22	10	9	0	10	20
O=C(Nc1nc2c(s1)CCC2)c1cccc(N2CCNC2=O)c1	-42	31*	42*	0	-1	-4
Cc1ccc(CNC(=O)Cn2cnc3ccccc3c2=O)cc1	2	0	5	-2	1	11
Cc1ccc(CNC(=O)c2nc(-c3ccncc3)no2)cc1	-5	-7	0	-2	0	12
O=C(CCCCn1c(=O)c2ccccc2n(CC(=O)Nc2ccc3c(c2)OCCO3)c1=O)NCc1ccco1	27	14	16	43*	8	3
Cc1ccc(-c2nc(C)sc2CC(=O)Nc2ccccc2N2CCOCC2)cc1	10	6	0	-1	-4	0
Cc1sc2nc(C3CC3)n(C3CCN(C(=O)CC(C)C)CC3)c(=O)c2c1C	40*	8	20	8	14	11
COc1ccc(-n2cc(C(=O)NCCc3ccc(F)cc3)nn2)cc1	29	7	17	17	19	37*
Cc1c(-c2nnc(-c3ccccn3)o2)nnn1-c1cccc(Cl)c1	70*	94*	11	0	20	1
Cc1c(-c2ccccc2)nn2c1NC(=O)CC2C(=O)Nc1ccc2c(c1)OCO2 (centres undefined)	-16	-2	47*	5	-11	6
COc1cc(OC)c(NC(=O)c2cc(-c3ccccn3)n[nH]2)cc1Cl	15	2	-4	40*	5	89*
Cc1ccc(C(=O)Nc2cc3c4c(c2)CC(=O)N4CCC3)cc1	-27	56*	.	-3	-11	19
Cc1ccccc1Nc1oc2c(c1-c1ccccc1Cl)c(=O)n(C)c(=O)n2C	-18	-4	-15	0	-2	-29
SMILES	USP30 block	USP28 block	USP17 block	USP10 block	OTUD3 inh	USP8 inh
Cc1nc(-c2cccnc2SCC(=O)N2CCN(C3CCN(C)CC3)CC2)no1	-22	-21	-11	-2	-4	6
COc1ccc(-n2nc(C)c3c2NC(=O)CC3C(=O)c2ccc3c(c2)OCO3)cc1 (centres undefined)	39*	4	16	1	4	7
COc1ccc(CNC(=O)Cc2cccc3ccccc23)cc1OC	30*	8	24	-1	21	0
O=C(Nc1ccc(N2CCCCC2)cc1)C1CCN(S(=O)(=O)c2ccc3c(c2)OCCCO3)CC1	-44	-16	5	4	-12	3
O=C(CSc1ccc(N2CCC(C(=O)NC3CC3)CC2)nn1)Nc1cccc(Cl)c1	-91	-18	38*	-7	-13	-10
CCOC(=O)C1(Cc2cc(-c3ccc(F)cc3)no2)CCCN(Cc2cnc(C)n2C)C1 (centres undefined)	36*	16	11	-2	13	18
COc1ccccc1NC(=O)COc1ccccc1-c1nnc(-c2ccccc2)o1	13	3	6	-3	3	1
COc1ccc(OCc2nn3c(-c4ccccc4Cl)nnc3s2)cc1	32*	19	22	14	14	-28
COc1cc2nc(SCC(=O)N3CCN(c4ccccc4)CC3)n3nc(-c4ccccc4)nc3c2cc1OC	16	1	2	-3	-2	-2
Cc1cc(-c2cnc(N3CCCCC3)nc2C2CCN(C(=O)C(C)C)CC2)on1	13	-2	10	3	-3	12
COc1cccc(-n2ccn3cc(-c4ccccc4)nc3c2=O)c1	-59	-19	33*	-1	-6	3
O=C(c1cc(-c2ccc(Cl)cc2)n[nH]1)N1CCN(CCOc2ccc(Cl)cc2)CC1	12	2	5	-2	7	-10
Cc1nc(C)c(-c2nnc(-c3ccc(Cl)cc3)o2)s1	4	0	6	-3	7	4
CC(C(=O)Nc1ccccc1)n1cnc2nc(N3CCCCC3)ncc2c1=O (centres undefined)	-125	-22	69*	-2	9	0
CS(=O)(=O)N1CCN(c2ccc(-c3ccc(F)cc3)nn2)CC1	22	8	25	2	10	0
O=C(NC1CCN(Cc2ccccc2)CC1)c1ccc(Cn2c(=O)[nH]c3ccccc3c2=O)cc1	0	0	-6	2	-6	3
CCOc1ccc2c(c1)c(=O)c(C(=O)c1ccc(C)cc1)cn2CC(=O)Nc1ccc(OC)cc1	-4	4	56*	16	-7	0
CN(C)c1ccc(C(=O)NCC(O)c2ccc(F)c(F)c2)cc1 (centres undefined)	11	8	6	5	7	15
COCCOC(=O)C1=C(C)Nc2nc3ccccc3n2C1c1ccc(OC)cc1OC (centres undefined)	-6	0	-16	-2	-5	-9
CCN1C(=O)COc2cc(-c3noc(C(=O)NCc4ccccc4)n3)ccc21	15	8	17	2	1	10
Cc1cc(Nc2nc(C)cc(C)n2)cc(C2CN(C(=O)c3ccc(=O)n(C)c3)CCO2)n1 (centres undefined)	27	10	14	0	10	14
CC(=O)OC1C2OC2C2=CC(=O)C3(CC2(C)C1C)OC3(C)CO (centres undefined)	-40	8	13	-11	13	-73
COc1cccc(CC(=O)Nc2cccc(S(=O)(=O)N3CCOCC3)c2)c1	-10	-3	3	0	-4	0
Cc1cc(C(=O)Nc2cc(C)n(Cc3ccc(Cl)cc3)n2)no1	1	72*	11	2	2	0
